# From PubChem BioAssay
# miR122 inh: miR-122 suppressors via Renilla sensor increase, primary screen, cell-based, Huh7 psiCHECK-miR122, Renilla luciferase, single point. 48 h. activation, % at 12.5 µM. 340,000 tested, 0.14% active;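 active = mean activation of 30% or more, with every replicate also reaching 30%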;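 note: 0% = median of neutral control wells and 100% = median of positive control wells; higher luciferase signal means stronger suppression of miR-122 activity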
# An asterisk follows results filed as active. This is one part of a sample in which hits are shown more often than they occur.
SMILES,miR122 inh
Cc1cc(C(=O)Nc2ccc3c(c2)C(=O)N(C)[C@@H]2CC[C@@H](CC(=O)N[C@H](C)c4ccccc4)O[C@H]2CO3)no1,33*
C[C@H](CO)N1C[C@H](C)[C@H](CN(C)Cc2ccccn2)Oc2cc(-c3ccncc3)ccc2S1(=O)=O,6
COc1ccccc1-c1cnc2c(c1)C(=O)N([C@H](C)CO)C[C@H](C)[C@@H](CN(C)C(=O)c1ccccc1)O2,-14
C[C@@H]1CN([C@@H](C)CO)S(=O)(=O)c2ccc(-c3ccncc3)cc2O[C@H]1CN(C)Cc1cncnc1,-1
C[C@H](CO)N1C[C@H](C)[C@@H](CN(C)Cc2ccncc2)Oc2ncc(C#Cc3cccnc3)cc2C1=O,4
Cc1ccccc1-c1ccc2c(c1)O[C@H](CN(C)C(=O)Nc1ccccc1)[C@H](C)CN([C@H](C)CO)S2(=O)=O,-16
C[C@H]1CN([C@@H](C)CO)C(=O)c2cc(C#CC3(O)CCCC3)cnc2O[C@@H]1CN(C)S(=O)(=O)c1ccccc1,-3
C[C@H]1CN([C@@H](C)CO)C(=O)c2cccc(NC(=O)Nc3ccc(C(F)(F)F)cc3)c2O[C@@H]1CN(C)CC1CCCCC1,-92
C[C@H](CO)N1C[C@H](C)[C@@H](CN(C)C(=O)c2ccncc2)Oc2cc(C#C[C@@H](C)O)ccc2S1(=O)=O,-7
C[C@@H]1CN([C@@H](C)CO)S(=O)(=O)c2ccc(C3=CCCCC3)cc2O[C@@H]1CN(C)C(=O)Cc1ccncc1,48*
CC(C)C#Cc1cnc2c(c1)C(=O)N([C@H](C)CO)C[C@H](C)[C@@H](CN(C)C(=O)c1ccccc1)O2,3
CO[C@@H]1CN(C)C(=O)c2cc(NC(=O)c3nc4ccccc4s3)ccc2OC[C@@H](C)N(Cc2ccncc2)C[C@@H]1C,1
CCC(=O)Nc1ccc2c(c1)OC[C@@H](C)N(CCC(F)(F)F)C[C@H](C)[C@@H](OC)CN(C)C2=O,1
CC(=O)N(C)C[C@@H]1Oc2cc(C#C[C@H](C)O)ccc2S(=O)(=O)N([C@@H](C)CO)C[C@H]1C,7
C[C@H]1CN([C@@H](C)CO)C(=O)c2cc(C#CC3(O)CCCC3)cnc2O[C@H]1CN(C)S(=O)(=O)c1cccc(F)c1,-4
COc1ccccc1-c1ccc2c(c1)O[C@@H](CN(C)S(=O)(=O)c1ccccc1)[C@H](C)CN([C@H](C)CO)S2(=O)=O,-9
C[C@@H]1CN([C@H](C)CO)S(=O)(=O)c2ccc(-c3ccncc3)cc2O[C@H]1CN(C)C(=O)C1CC1,-13
C[C@H](CO)N1C[C@H](C)[C@@H](CN(C)C(=O)Nc2ccccc2F)Oc2ncc(-c3cccc(F)c3)cc2C1=O,-13
C[C@@H]1CN([C@@H](C)CO)C(=O)c2cc(-c3cncnc3)cnc2O[C@@H]1CN(C)Cc1ccc(F)cc1,1
C[C@@H]1CN([C@@H](C)CO)C(=O)c2cc(C#CC3CCCC3)cnc2O[C@H]1CN(C)C(=O)C1CCC1,1
O=C(Cc1cccs1)Nc1ccc(S(=O)(=O)N2CCCCC2)cc1,-132
C[C@@H]1CN([C@H](C)CO)C(=O)c2cc(C#CC3(O)CCCC3)cnc2O[C@H]1CN(C)S(=O)(=O)c1cccc(F)c1,6
C[C@H](CO)N1C[C@H](C)[C@H](CN(C)Cc2ccc(C(=O)Nc3ccccc3N)cc2)Oc2ccc(NC(=O)Nc3cccc4ccccc34)cc2CC1=O,-96
CC(=O)N(C)C[C@H]1Oc2cc(C#CC3CCCCC3)ccc2S(=O)(=O)N([C@@H](C)CO)C[C@H]1C,13
CCN(CC)c1ccc(/C=N/NC(=O)c2ccoc2C)c(O)c1,50*
SMILES,miR122 inh
CO[C@@H]1CN(C)C(=O)c2cc(NC(=O)c3ccc(F)cc3)ccc2OC[C@H](C)N(C)C[C@H]1C,1
CCCC#Cc1ccc2c(c1)O[C@@H](CN(C)S(C)(=O)=O)[C@H](C)CN([C@@H](C)CO)S2(=O)=O,1
COCC(=O)N(C)C[C@@H]1Oc2cc(-c3ccccc3)ccc2S(=O)(=O)N([C@@H](C)CO)C[C@@H]1C,3
CCCN(C)C[C@@H]1Oc2cc(C#CC3(O)CCCC3)ccc2S(=O)(=O)N([C@H](C)CO)C[C@@H]1C,10
CO[C@H]1CN(C)C(=O)c2ccc(NC(=O)Nc3ccc(Cl)cc3)cc2OC[C@@H](C)N(C)C[C@H]1C,-1
COCC(=O)Nc1ccc2c(c1)C(=O)N(C)[C@@H]1CC[C@@H](CC(=O)NC3Cc4ccccc4C3)O[C@@H]1CO2,37*
CN(C)CCNc1nc2sc3c(c2c(=O)n1CCc1ccccc1)CCCCC3,32*
